Here are results for seven molecules from PubChem BioAssay (NCI).

Among the test systems are DU-145 prostate; K-562 leukemia; MALME-3M melanoma; MDA-MB-231 breast; RXF 393 renal; SF-268 CNS; SF-295 CNS; SF-539 CNS; UACC-257 melanoma; M14 melanoma; HCT-15 colon; HT29 colon; SNB-75 CNS; SNB-19 CNS; U251 CNS; PC-3 prostate; SK-MEL-5 melanoma; UACC-62 melanoma; LOX IMVI melanoma; SK-MEL-28 melanoma.
Test in all cases: NCI-60 one-dose screen, 48 h (100 = growth as untreated, 0 = no growth, -100 = all killed)
Common to all, as to conditions: 10 µM unless noted

“And” between values parts separate entries of the source, which are not always exact repeats. Identical values can stand only once. This is part of a sample that, as a whole, favours compounds with a hit. Of some 83,000 tested, about 20% had one in any assay.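 Method: cells in 96-well plates; compound added at one concentration; 48 h incubation; percent growth measured; values under 10 scored active.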 A number with no mark means an inactive call. The source made the active and inactive calls.

`CN(C)C(=O)SC1=C(c2c(Cl)cccc2Cl)C(=O)c2ccccc21`: the growth in the test with DU-145 prostate was -8.29% (active); with K-562 leukemia it was -8.92% (active); with MALME-3M melanoma it was -69.7% (active); with MDA-MB-231 breast, 80.6%; in the test with RXF 393 renal, -27.5% (active); with SF-268 CNS it was 13.3%. The growth is 103% in the test with SF-295 CNS; 91.1% with SF-539 CNS; 48.8% with UACC-257 melanoma; 23.2% in the test on M14 melanoma; -22.4% (active) in the test with HCT-15 colon; -35.3% (active) in the test on HT29 colon. The growth with SNB-75 CNS was 49.3%; with SNB-19 CNS, 97.4%; with U251 CNS, 90%; in the test on PC-3 prostate it was 77%; with SK-MEL-5 melanoma it was 40.1%; in the test with UACC-62 melanoma, 26.7%. Also, the values for the growth in the test on LOX IMVI melanoma and with SK-MEL-28 melanoma were -48% (active) and -34.1% (active), respectively.
In the case of `CN(C)c1ccc(/C=N/N=C(\C#N)[S][Sn]([Cl])([c]2ccccc2)[c]2ccccc2)cc1`, the growth was 5.62% (active) in the test on DU-145 prostate; 3.13% (active) in the test with K-562 leukemia; -50.8% (active) in the test with MALME-3M melanoma; -12.7% (active) in the test with MDA-MB-231 breast; -86.3% (active) with RXF 393 renal; 42.9% in the test on SF-268 CNS. In addition, the growth in the test with SF-295 CNS was 107%; with SF-539 CNS, -16.3% (active); in the test on UACC-257 melanoma, 21.3%; in the test on M14 melanoma, 4.46% (active); with HCT-15 colon, -30.6% (active); with HT29 colon, 19.2%. Moreover, the growth in the test with SNB-75 CNS is 8.38% (active); in the test with SNB-19 CNS, 89.6%; with U251 CNS, 57.3%; with PC-3 prostate, 68.6%; in the test with SK-MEL-5 melanoma it was 37%; with UACC-62 melanoma it was 34.7%. In addition, the values for the growth with LOX IMVI melanoma and in the test with SK-MEL-28 melanoma were -92.8% (active) and -48.7% (active), respectively.
Take `O=C1c2ccccc2C(=O)N1c1ccccc1`: the growth is 109% in the test with DU-145 prostate; 106% with K-562 leukemia; 105% in the test on MALME-3M melanoma; 89.7% in the test with MDA-MB-231 breast; 112% in the test with RXF 393 renal; 108% in the test on SF-268 CNS. The growth in the test on SF-295 CNS was 94.9%; with SF-539 CNS it was 103%; in the test with UACC-257 melanoma, 101%; in the test with M14 melanoma, 106%; in the test with HCT-15 colon it was 105%; in the test on HT29 colon, 104%. The growth was 89.2% in the test on SNB-75 CNS; 105% with SNB-19 CNS; 93.1% with U251 CNS; 101% with PC-3 prostate; 105% in the test with SK-MEL-5 melanoma; 92% in the test with UACC-62 melanoma. Further, the results for the growth in the test on LOX IMVI melanoma and in the test on SK-MEL-28 melanoma were 104% and 115%, respectively.
For `O=C(Nc1ccccc1)Oc1c(Cl)c(Cl)c(Cl)c(Cl)c1Cl`, the growth in the test on DU-145 prostate is 110% and 101%; in the test on K-562 leukemia, 101% and 93.9%; in the test with MALME-3M melanoma, 89% and 104%; in the test with MDA-MB-231 breast it was 88.2% and 94.2%; in the test with RXF 393 renal it was 113% and 110%; in the test with SF-268 CNS, 94.2% and 98.8%. Also, the growth in the test on SF-295 CNS is 97.4% and 91.8%; with SF-539 CNS, 99.7% and 90.6%; in the test with UACC-257 melanoma, 109% and 103%; in the test with M14 melanoma, 101% and 95.3%; with HCT-15 colon, 102% and 99.8%; in the test on HT29 colon, 104% and 96.6%. Further, the growth in the test with SNB-75 CNS is 93.1% and 77.4%; in the test on SNB-19 CNS, 93.5% and 100%; in the test with U251 CNS it was 99% and 100%; in the test on PC-3 prostate, 95.6% and 93.6%; in the test with SK-MEL-5 melanoma, 101% and 96.1%; in the test on UACC-62 melanoma, 88.8% and 89.5%. Also, the growth with LOX IMVI melanoma is 99% and 93.1%; in the test with SK-MEL-28 melanoma, 119% and 101%.
Regarding `C[N+](C)=c1ccc2nc3c(cc(NCCCNc4cc5oc6cc(=[N+](C)C)ccc-6nc5c5ccccc45)c4ccccc43)oc-2c1`, the growth with DU-145 prostate was -100% (active); in the test on K-562 leukemia, -0.99% (active); in the test on MALME-3M melanoma it was 35.6%; in the test on MDA-MB-231 breast, -36.2% (active); in the test with RXF 393 renal it was 58.2%; with SF-268 CNS, 55%. The growth in the test on SF-295 CNS is 45%; in the test with SF-539 CNS it was -9.59% (active); with UACC-257 melanoma, 65.1%; with M14 melanoma, 28.9%; in the test on HCT-15 colon, -29.2% (active); in the test with HT29 colon, -32.5% (active). The growth with SNB-75 CNS is 39.6%; in the test with SNB-19 CNS, -24.6% (active); in the test on U251 CNS, -20.1% (active); with PC-3 prostate it was 6.83% (active); in the test with SK-MEL-5 melanoma, -96.3% (active); in the test with UACC-62 melanoma, 43.3%. In addition, the growth is -45.5% (active) in the test with LOX IMVI melanoma and 64.8% with SK-MEL-28 melanoma.
Take `O=C1c2ccccc2C(=O)c2sc(Nc3cccc(Cl)c3)nc21`: the growth in the test with DU-145 prostate was -93.9% (active); in the test with K-562 leukemia, 6.87% (active); in the test on MALME-3M melanoma, -89.9% (active); in the test on MDA-MB-231 breast, -8.62% (active); with RXF 393 renal, -11.5% (active); with SF-268 CNS it was -7.47% (active). For the same molecule, the growth with SF-295 CNS is 66.2%; with SF-539 CNS, -91.5% (active); in the test on UACC-257 melanoma, -74.9% (active); with M14 melanoma it was -89.1% (active); with HCT-15 colon it was -67.3% (active); in the test with HT29 colon it was 76.1%. The growth is -85.2% (active) with SNB-75 CNS; 42.8% in the test with SNB-19 CNS; -47.3% (active) in the test with U251 CNS; 3.03% (active) in the test with PC-3 prostate; -82.6% (active) with SK-MEL-5 melanoma; -55.6% (active) in the test with UACC-62 melanoma. In addition, the figures for the growth with LOX IMVI melanoma and in the test on SK-MEL-28 melanoma were -69.1% (active) and -78.1% (active), respectively.
`Cc1c2ccccc2c(C)c2c1ccc1ccccc12`: the growth was 97.5% in the test with DU-145 prostate; 85.1% with K-562 leukemia; 88.8% with MALME-3M melanoma; 89.8% in the test with MDA-MB-231 breast; 96.3% in the test with RXF 393 renal; 98.5% with SF-268 CNS. The growth in the test on SF-295 CNS was 96.9%; in the test on SF-539 CNS, 92.3%; in the test with UACC-257 melanoma it was 94.7%; in the test on M14 melanoma, 86.8%; in the test on HCT-15 colon, 90.3%; with HT29 colon, 92.9%. Also, the growth in the test with SNB-75 CNS was 88.1%; with SNB-19 CNS, 103%; in the test with U251 CNS it was 94.5%; in the test on PC-3 prostate it was 83%; with SK-MEL-5 melanoma it was 93.1%; with UACC-62 melanoma it was 80.5%. The growth was 64.3% in the test with LOX IMVI melanoma and 92.8% in the test with SK-MEL-28 melanoma.
